Sampled rows, rich in hits. Any-hit rate of the full collection: about 9.3%.
Vaccinia mCherry: qHTS for Stage-Specific Inhibitors of Vaccinia Orthopoxvirus: mCherry Reporter Primary qHTS | actives 0.63% (n = 310,000) | Vaccinia virus mCherry reporter infection, fluorescence | Potency, µM (top dose mostly 36.5 µM), for the others: at the top dose activity change, negative = inhibition, hits mostly inhibitors | AID 720579, 2013; calls by dose curve; tested in A549 cells; also: potency is read from the fitted curve at half-maximal effect; % is scaled to controls: 0 for no effect and ±100 for the full control effect; nearly all actives have a fitted effect of over 35% in size
Sm TGR inh: qHTS Assay for the Inhibitors of Schistosoma Mansoni Peroxiredoxins. Schistosoma mansoni thioredoxin glutathione reductase (TGR), Q962Y6. purified TGR, DTNB reduction, TNB absorbance 405 nm. Potency, µM (doses to about 114 µM), inactives show top-dose activity change, negative = inhibition, actives largely listed as inhibitors. actives 3% (n = 360,000). AID 485364, 2010; also: potency is read from the fitted curve at half-maximal effect; % is scaled to controls: 0 for no effect and ±100 for the full control effect; nearly all actives have a fitted effect of over 60% in size
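TGR 20 nM + NADPH 100 uM (dispensed conc.), cpd preinc 15 min RT; start with NADPH (500 uM addition) then DTNB (15 mM addition). Kinetic TNB absorbance, 405 nm filter. Four-parameter Hill fit across titration.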
HCMV antiviral: qHTS Assay for inhibitors of the human cytomegalovirus (HCMV) | AID 1259415, 2018 | actives 4.5% (n = 410,000) | activity change, negative = inhibition, % at 57.5 µM | HFF cells, HCMV-luciferase reporter, 72 h; stronger effect = lower value; in the data active = activity change below about -60%; inconclusive = no clear call, values can overlap the other calls; inactive = above about -39%; also: % is scaled to controls: 0 for no effect and ±100 for the full control effect
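Cell-based, HFFs, 1000 cells/well, 16 h 37C; cpds in DMSO + HCMV-luc, MOI 1 PFU/cell; 72 h 37C; OneGlo luminescence after 5 min RT; norm. to buffer vs Salinomycin 10uM.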
HCV inhibitor: qHTS Assay for Inhibitors of Hepatitis C Virus (HCV). Huh7.5.1 HCVcc-Cre infection, luciferase reporter, 44 h. Potency, µM (highest dose often 41.8 µM), inactives show top-dose activity change, negative = inhibition, usual class: inhibitors. actives 3.4% (n = 340,000). AID 651820, 2012; also: potency is read from the fitted curve at half-maximal effect; % is scaled to controls: 0 for no effect and ±100 for the full control effect
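After 44 h co-culture of compound, cells and HCVcc-Cre (~0.5 moi), substrate is added for 15 min at room temperature and luciferase measured over 15 sec. Cells were seeded at 1,000/well and pre-cultured 4 h.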
FMDV inh: High Throughput Screening for Foot and Mouth Disease Virus Antivirals; AID 1159524, 2015; Potency, µM (highest dose often 57.9 µM), for the others: at the highest dose activity change, negative = inhibition, actives largely listed as inhibitors; actives 1.2% (n = 410,000); FMDV antiviral cell-based qHTS; calls by dose curve; tested in HEK293T cells; also: read-out not given here; potency is read from the fitted curve at half-maximal effect; % is scaled to controls: 0 for no effect and ±100 for the full control effect; nearly all actives have a fitted effect of over 45% in size
Vaccinia Venus: qHTS for Stage-Specific Inhibitors of Vaccinia Orthopoxvirus: Venus Reporter Primary qHTS. Vaccinia virus Venus reporter expression, fluorescence. Potency, µM (highest dose often 36.5 µM), inactives show top-dose activity change, negative = inhibition, most hits filed as inhibitors. actives 0.46% (n = 330,000); calls by dose curve; tested in A549 cells; also: potency is read from the fitted curve at half-maximal effect; % is scaled to controls: 0 for no effect and ±100 for the full control effect; nearly all actives have a fitted effect of over 30% in size
HCV inh confirm: qHTS Assay for Inhibitors of Hepatitis C Virus (HCV): Confirmation Assay for Cherry-picked Compounds; AID 720575, 2013; shares compounds with HCV inhibitor; HCVcc-Cre infectious virus cell assay, luciferase, inhibition; Potency, µM (titrated, usually from 41.8 µM), for inactives: top-dose activity, negative = inhibition, actives largely listed as inhibitors; actives 78% (n = 640); also: potency is read from the fitted curve at half-maximal effect; nearly all actives have a fitted effect of over 80% in size
HCV host tox: qHTS Assay for Inhibitors of Hepatitis C Virus (HCV): Cytotoxicity Counterscreen for Cherry-picked Compounds; shares compounds with HCV inhibitor; HCV host cell line cytotoxicity counterscreen; Potency, µM (highest dose often 41.8 µM), without a hit: at the top dose activity change, negative = cytotoxicity, actives largely listed as inhibitors; actives 22% (n = 640); AID 720576, 2013;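 also: potency is read from the fitted curve at half-maximal effect; 44 h compound exposure; % is scaled to controls: 0 for no effect and ±100 for the full control effect; nearly all actives have a fitted effect of over 55% in size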
Active calls of the source: *; i = inactive; ? = inconclusive; nt = no result given; ! = not active in a repeat; [ ] = another dose, or the depositor's remark. Unless noted, calls follow the shape of the dose curve; as a rule, active = well fitted curve in the direction sought with a large enough effect; inconclusive = small, poorly fitted or top-dose-only effect, or another doubt; inactive = no such curve, though single readings can be large; an effect the other way counts as inactive or inconclusive.

SMILES | Vaccinia mCherry | Sm TGR inh | HCMV antiviral | HCV inhibitor | FMDV inh | Vaccinia Venus | HCV inh confirm | HCV host tox
c1ccc(-c2cccc(-c3ccccn3)n2)nc1 | nt | 13% | -101* | 5.6µM* | 10% | nt | 3.5µM* | 3.5µM*
COCCn1c(=O)[nH]c2cc(C(=O)N3CCN(c4ccc(Cl)cc4)CC3)ccc2c1=O | ? | 3% | -23 | 8.9µM* | 16µM*! | -2% | 7µM* | ?
COc1ccccc1NC(=O)Cn1c(C)cc(C)c(C#N)c1=O | 12% | 9% | 13 | nt | -26% | -3% | nt | nt
COc1ccc(N=C2C(=Nc3ccc(OC)cc3)N(c3ccc(OC)cc3)C(=S)N2C(=O)c2ccc(OC)cc2)cc1 | nt | -9% | 24 | -17% | 39% | nt | nt | nt
CS(=O)(=O)Nc1ccc(-c2cncc3nccn23)cc1 | 5% | nt | -10 | nt | -17% | -5% | nt | nt
COC(=O)c1ccc(CN2CCc3ccc(NC(=O)c4ccncc4)cc3C2)cc1 | -5% | -24% | ? | 8.9µM* | ? | -20% | 14µM* | ?
C[n+]1ccccc1/C=C/c1ccc(F)c(F)c1 | -1% | -11% | ? | 7% | -3% | -8% | nt | nt
C=CCn1c(SCC(=O)c2ccc(CNC(C)=O)o2)nc2scc(C3CC3)c2c1=O | nt | ? | -16 | ? | -17% | nt | nt | nt
CC(=NNC(=S)N1CCN(C2CCCCCC2)CC1)c1ccccn1 | ? | nt | -96* | 0.89µM* | ? | ? | 0.11µM* | ?
Cc1cc(=O)n(C)c(=O)n1CCCCCCOc1cccc([N+](=O)[O-])c1 | -26% | 5% | -26 | 7.1µM* | ? | -12% | 10µM* | -19%
CC(C)CN(C(=O)CCCOc1ccc(Cl)cc1Cl)c1c(N)n(Cc2ccccc2)c(=O)[nH]c1=O | -8% | -3% | -36 | ? | -25% | -15% | 11µM* | 82%
Cc1cc(=O)[nH]c(N/N=C/c2ccccc2Cl)n1 | nt | 6% | 66 | 13% | 33% | nt | nt | nt
COc1ccc(-c2sc3ccc(N4CCOCC4)cc3c2C#CCO)cc1 | -16% | nt | -87* | 3.2µM* | 16µM* | ? | 4.4µM* | 5µM*
Cc1onc(-c2ccccc2)c1-c1nnc(-c2ccccc2C(F)(F)F)o1 | i | -5% | -18 | ? | ? | 7% | 25µM* | -31%
COc1ccc2ccc3ccc(OC)c(OC(C)=O)c3c2c1 | ? | nt | -10 | ? | -8% | -19% | 25µM* | -13%
Cc1nn(CC(=O)O)c(=O)c2ccccc12 | nt | 1% | 5 | -3% | 23% | nt | nt | nt
COc1ccccc1-c1cn[nH]c1-c1ccc(OCc2ccccc2F)cc1O | ? | -1% | -25 | -22% | -8% | -23% | nt | nt
CCC(C)NS(=O)(=O)c1ccc(NC(=O)C(Sc2ccccc2)c2ccccc2)cc1 (stereo not drawn) | ? | -2% | -27 | ? | -14% | ? | nt | nt
O=C(NCCN1CCC(Cc2ccccc2)CC1)C1CCN(S(=O)(=O)N2CCC3(CC2)OCCO3)CC1 | nt | -10% | -24 | 6.3µM* | ? | nt | ? | -18%
Cc1onc(-c2c(Cl)cccc2Cl)c1NC(=O)NNc1ccccc1 | nt | -12% | -9 | 15% | -16% | nt | nt | nt
COc1ccccc1Nc1nc2nonc2nc1N1CCCCC1C (stereo not drawn) | nt | -1% | ? | ? | 0% | nt | ? | 37%
CCOc1ccc2nc(N/C(N)=N/C(=S)Nc3cccc(C)c3)nc(C)c2c1 | -7% | 6% | -26 | 5.6µM* | -20% | -14% | 7.9µM* | -19%
CNC[C@@H](C)NC[C@@H](Cc1ccccc1)NCCc1ccccc1 | -12% | 1% | -27 | ? | -11% | -18% | nt | nt
O=NN(Cc1cccnc1)Cc1cccnc1 | 3% | nt | ? | nt | -3% | -1% | nt | nt
COc1ccc(-c2nc(SCc3ccccc3)n(S(C)(=O)=O)n2)cc1 | nt | -22% | 36 | 2.8µM* | -18% | nt | -27% | 35%
SMILES | Vaccinia mCherry | Sm TGR inh | HCMV antiviral | HCV inhibitor | FMDV inh | Vaccinia Venus | HCV inh confirm | HCV host tox
COC(=O)c1c(C(=O)OC)c2cccc3cc(-c4ccccc4)c4ccc1c4n32 | nt | -29% | -4 | 1.8µM* | -13% | -10% | 5.6µM* | ?
Cc1cc(C(=O)N/N=C/c2cccc(Cl)c2Cl)no1 | i | 32% | 40 | -11% | 65% | -12% | nt | nt
CCN(C[C@H]1N[C@@](Cc2ccccc2)(C(=O)OC)[C@H]2C(=O)N(Cc3ccccc3)C(=O)[C@@H]12)S(=O)(=O)c1ccc(C(F)(F)F)cc1 | -12% | nt | -6 | 7.1µM* | 0% | -8% | ? | 51%
Cc1cc(C)c(CN2CCN(C(=O)Cn3cnc4c(OCc5ccccc5)ncnc43)CC2)c(C)c1 | ? | nt | -64* | 0.56µM* | ? | ? | 2.5µM* | 5.6µM*
COCCn1c(=NC(=O)C2COc3ccccc3O2)sc2cc(S(N)(=O)=O)ccc21 (stereo not drawn) | -14% | -13% | 50 | -15% | 0% | -10% | nt | nt
CCCN(CCC)C(=O)c1ccc2nc(-c3ccc(OC)c(OC)c3)c(-c3ccc(OC)c(OC)c3)nc2c1 | nt | 3% | 102 | ? | 16% | nt | nt | nt
CC1(C)Oc2ccc3ccc(=O)oc3c2-c2cn[nH]c21 | nt | 3% | -81* | 7.1µM* | 6% | ? | ? | ?
C[C@]12CC[C@@H]3c4ccc(O)c(O)c4CC[C@H]3[C@@H]1CC[C@@H]2O | -27% | ? | -91* | 2.8µM* | -5% | -15% | 20µM* | 1%
Cc1cc(C(=O)N/N=C/c2ccc(O)c(O)c2O)c(C)n1-c1ccccc1 | -24% | 40µM* | ? | 5.6µM* | -7% | -5% | 13µM* | ?
CCOCCCNC(=O)CCNS(=O)(=O)c1ccc(C)cc1 | nt | 7% | 71 | -3% | -9% | nt | nt | nt
Cn1nc(C(F)(F)F)c2cc(NC(=O)OCc3ccc(C(C)(C)C)cc3)sc21 | -9% | 8% | -7 | ? | 22µM* | -10% | 25µM* | ?
O=C(Nc1nnc(-c2ccccc2F)s1)C1CCCO1 (stereo not drawn) | nt | 0% | 118 | 2% | 51% | nt | nt | nt

Compound activity: PubChem BioAssay, National Center for Advancing Translational Sciences (NCATS)
